From PubChem BioAssay
Most compounds without a hit are left out; they make up all but 3.5% or so of the library.
TRb-SRC2 inh – qHTS for Inhibitors of the Interaction of Thyroid Hormone Receptor and Steroid Receptor Coregulator 2; Thyroid hormone receptor beta (Homo sapiens), P10828; TRbeta-SRC2 peptide binding, fluorescence polarization; receptor liganded with 1 µM T3; Potency, µM (titrated, usually from 106 µM), for inactives: top-dose activity change, negative = inhibition, actives largely listed as inhibitors; hit rate 0.065% among 280,000; AID 1469, 2008;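 also: plate controls were bound peptide for no effect and peptide without receptor for full effect; nearly all actives have a fitted effect of over 50% in size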
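Read-out is fluorescence polarization (555 nm excitation, 632 nm emission) of a Texas Red SRC2 coactivator peptide; loss of signal reflects blocked binding to human TRb ligand-binding domain in the presence of 1 uM T3.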
Tau fibril ThT – qHTS for Inhibitors of Tau Fibril Formation, Thioflavin T Binding | Microtubule-associated protein tau (Homo sapiens), P10636 | recombinant tau K18 P301L, heparin-induced fibrillization, ThT fluorescence | Potency, µM (series often up to 57.4 µM), without a hit: at the highest dose activity, negative = inhibition, most hits filed as inhibitors | hit rate 2.1% among 270,000 | AID 1460, 2008; also: nearly all actives have a fitted effect of over 55% in size
Target sequence (P10636 561-689 P618L limits assumed): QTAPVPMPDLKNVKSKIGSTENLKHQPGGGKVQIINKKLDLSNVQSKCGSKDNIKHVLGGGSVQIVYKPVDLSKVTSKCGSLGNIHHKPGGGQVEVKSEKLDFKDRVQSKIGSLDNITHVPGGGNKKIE
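Heparin-induced fibrillization of the P301L-mutant K18 repeat-domain fragment of human tau was followed by ThT binding in quantitative high-throughput format.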
TexasRed fluor – Total Fluorescence Counterscreen for Inhibitors of the Interaction of Thyroid Hormone Receptor and Steroid Receptor Coregulator 2 | hit rate 0.29% among 280,000 | TRb/SRC2 Texas Red total fluorescence interference | Potency, µM (highest dose often 106 µM), without a hit: top-dose fluorescence change, negative = quenching; active = well fitted curve in either direction with a large enough effect; inconclusive = small, poorly fitted or top-dose-only effect
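Human TRb ligand-binding domain at 0.6 uM with 20 nM Texas Red SRC2 peptide in Tris buffer containing 1 uM T3 and 5% DMSO, incubated with compound 5 h at ambient temperature. Total fluorescence (555/632 nm) calculated as parallel + 2 × perpendicular.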
KDM4E inh – qHTS Assay for Inhibitors of Human Jumonji Domain Containing 2E (JMJD2E); Lysine-specific demethylase 4E (Homo sapiens), B2RXH2; JMJD2E catalytic domain, FDH-coupled NADH fluorescence (FDH is formaldehyde dehydrogenase); Potency, µM (titrated, usually from 57.1 µM), for inactives: top-dose activity change, negative = inhibition, most hits filed as inhibitors; hit rate 1.6% among 230,000; active = well fitted inhibition curve with a large enough effect, not every such curve was filed as active; inconclusive = small, poorly fitted or top-dose-only effect, or another doubt; inactive = no such curve, though single readings can be large or run the other way;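 also: 0% = wells with enzyme and -100% = buffer wells without enzyme; nearly all actives have a fitted effect of over 50% in size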
Target sequence (B2RXH2 1-337 limits assumed): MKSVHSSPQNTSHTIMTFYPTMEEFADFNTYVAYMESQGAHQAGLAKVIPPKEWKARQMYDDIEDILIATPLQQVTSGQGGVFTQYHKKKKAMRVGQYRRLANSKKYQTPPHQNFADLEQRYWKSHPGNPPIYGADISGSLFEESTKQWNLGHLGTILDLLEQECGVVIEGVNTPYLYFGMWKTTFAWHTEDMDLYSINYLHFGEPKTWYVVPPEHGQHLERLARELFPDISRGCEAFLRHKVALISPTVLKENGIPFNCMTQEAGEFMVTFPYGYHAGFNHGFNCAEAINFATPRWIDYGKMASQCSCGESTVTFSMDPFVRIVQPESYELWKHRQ
Tau fluor counter – Counterscreen qHTS for Inhibitors of Tau Fibril Formation, Fluorescence Polarization; tau K18 P301L Alexa594 fluorescence, heparin fibrillization; Potency, µM (top dose mostly 57.7 µM), for the others: top-dose activity change, negative = decrease; hit rate 0.93% among 280,000; AID 1463, 2008; also: nearly all actives have a fitted effect of over 55% in size
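Human tau K18 P301L (15 uM unlabeled, 0.24 uM Alexa 594-labeled) in 100 mM sodium acetate pH 7 with 20 uM heparin, 6 hr at 37 C. ThT 30 uM added, 1 hr ambient; Alexa 594 FP and total fluorescence read at 555/632 nm.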
Tau FP inhib – qHTS for Inhibitors of Tau Fibril Formation, Fluorescence Polarization; Microtubule-associated protein tau (Homo sapiens), P10636; K18 P301L tau heparin fibrillization, Alexa594 FP, 6 h; Potency, µM (series often up to 57.7 µM), without a hit: top-dose activity, negative = inhibition, hits mostly inhibitors; hit rate 0.39% among 280,000; also: nearly all actives have a fitted effect of over 55% in size
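FP of Alexa 594-tau after heparin (20 uM) induction. Substrate: human K18 P301L, 15 uM unlabeled, 0.24 uM labeled. Buffer 100 mM sodium acetate pH 7. 6 hr, 37 C.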
Numbers without * were called inactive; u = inconclusive; x = no result shown; ! = not active in a repeat; [ ] = remark or other dose. Unless noted, calls follow the shape of the dose curve; as a rule, active = well fitted curve in the direction sought with a large enough effect; inconclusive = small, poorly fitted or top-dose-only effect, or another doubt; inactive = no such curve, though single readings can be large; an effect the other way counts as inactive or inconclusive. Unless noted, % is scaled to controls: 0 for no effect and ±100 for the full control effect; potency is read from the fitted curve at half-maximal effect.

SMILES | TRb-SRC2 inh | Tau fibril ThT | TexasRed fluor | KDM4E inh | Tau fluor counter | Tau FP inhib
Cc1ccc(C)c(N2CCN(C(=O)CSCc3ccccc3Cl)CC2)c1 | 6% | u | -4% | x | -11% | -5%
Cc1cccc(OCC(=O)Nc2ccc(N3CCCC3)cc2)c1C | -8% | 14µM* | -9% | -26% | u | 10%
C/C(=N\Nc1ccc([N+](=O)[O-])cc1)c1ccc(N)cc1 | -27%[53 µM] | 6% | 0.32µM*[quencher] | u | 1% | -4%
COc1ccc(CCNC(=O)c2ccc3c(c2)CCN3S(C)(=O)=O)cc1 | -4% | -1% | 0% | x | -2% | -4%
CCS(=O)(=O)c1ccc(O)c(Nc2cc(C)nc(SC)n2)c1 | -26% | -16% | 0.1µM*[quencher] | x | -17% | 10%
CCOc1ccccc1C(=O)N1CCOCC1 | 3% | -9% | -1% | 3% | -8% | 0%
COc1cccc(NS(=O)(=O)c2ccc3[nH]cc(C(=O)NC(C)c4ccccc4)c(=O)c3c2)c1 (stereo unspecified) | 1% | 11% | -1% | x | u | 7.9µM*
O=C(NC1CCCCC1)c1sc(=S)n2c1[nH]c(=O)c1ccccc12 | 10% | 14µM* | -16% | 4% | u | 12%
CCN1CC2=C(OC(N)=C(C#N)C2c2cccs2)/C(=C/c2cccs2)C1 (stereo unspecified) | -17% | 16µM* | -2% | 14µM* | -25% | -6%
Cc1cc(NC(=O)CSc2cc(Cl)ccc2Cl)n(-c2ccccc2)n1 | -23%[53 µM] | 5% | 32µM*[quencher] | -11% | 5% | 4%
Cc1ccc(-c2n[nH]c3c2C(c2cccc(O)c2)N(c2ccc(C(=O)O)cc2)C3=O)cc1 (stereo unspecified) | 1% | 2% | 0% | -4% | -5% | 3%
O=S(=O)(NC1CCCC1)c1ccc(S(=O)(=O)N2CCN(c3ccccc3)CC2)cc1 | 2% | 4% | 0% | 11% | -14% | -13%
Cc1cc(/C=C2\C(=N)N3N=C(c4ccco4)SC3=NC2=O)c(C)n1Cc1ccccc1 | 2% | 13µM* | -14% | u | u | -7%
CCN/N=C(\Cc1nc2ccccc2[nH]1)c1ccccc1 | -3% | u | -1% | u | -10% | 6%
CCCCN(C)CC(O)Cn1cc(/C=C/C(=O)c2ccc(Br)cc2)c2ccccc21 (stereo unspecified) | 1% | 20µM* | -2% | x | u | 10%
O=C(NCc1ccccc1)C1CCN(C(=O)c2cnn(-c3ccccc3)c2-n2cccc2)CC1 | -9% | -7% | 32µM*[quencher] | x | -17% | 2%
COc1ccc(CNc2ncccn2)cc1OC | 0% | -2% | -1% | 8% | -2% | -2%
O=C(O)CCCn1c(O)c(C=C2N=c3ccccc3=N2)sc1=S | 1% | u | -6% | 0% | -24% | -3%
O=c1cc(-c2cccc(O)c2)oc2cc(O)ccc12 | -2% | -11% | -4% | 0% | -11% | -10%
COc1cc(/C=C2\SC(=O)N(c3ccc(Cl)cc3)C2=O)cc([N+](=O)[O-])c1O | 1% | 18µM* | -14% | -16% | u | 3%
CN(C)CCOc1cccc(Cl)c1 | 0% | -1% | 0% | 22µM* | -1% | -4%
Cc1cc(C(=O)COC(=O)CNS(=O)(=O)c2ccc3ccccc3c2)c(C)n1-c1ccccc1 | -11% | 0% | 200µM*[quencher] | -1% | -5% | -7%
Cc1ccc(Nc2nc(C)c(NC(=O)c3ccc(C)cc3)c(Nc3ccc(C)cc3)n2)cc1 | -4% | -21% | -2% | x | u | -5%
Cc1ccc(NS(=O)(=O)c2ccc3[nH]c(=O)ccc3c2)cc1N(C)C | 7% | -14% | -3% | x | -21% | 9%
COC(=O)c1c(SCC(=O)Nc2cccc(C(F)(F)F)c2)[nH]c2ccccc2c1=O | 0% | 14µM* | 0% | x | 16µM*[quencher] | -8%
SMILES | TRb-SRC2 inh | Tau fibril ThT | TexasRed fluor | KDM4E inh | Tau fluor counter | Tau FP inhib
O=S(=O)(Nc1ccn(-c2ccccc2)n1)c1ccc(Br)cc1 | -17% | u | 2% | u | u | -7%
COc1ccc(NC(=O)Cc2c(F)cccc2Cl)c(OC)c1 | -2% | 7% | -1% | -6% | -1% | 4%
CCc1ccccc1N1C(=O)N(Cc2ccc(C#N)cc2)c2ccccc2S1(=O)=O | 0% | 1% | u | x | -22% | u
CCC(=O)OCCNc1cc(Sc2nc3ccccc3s2)c2nonc2c1[N+](=O)[O-] | -1% | 7.9µM* | -4% | 1% | u | -12%
COc1ccccc1N=Cc1nc(-c2ccccc2)oc1OC(C)=O | 0% | 25µM* | -4% | -1% | u | u
CN(C)c1ccc(N/C=C/C(=O)c2ccccc2)cc1 | 32µM* | 1.8µM* | 45µM*[fluorescent] | u | u | -18%
O=[N+]([O-])c1ccc(C2CNC(c3ccccc3)O2)cc1 (stereo unspecified) | 10% | 1% | 0% | -1% | 2% | 3%
COCc1cc(C)nc(SCC(=O)Oc2ccccc2)c1C#N | 8% | u | -3% | u | -17% | 7%
CC(=O)Nc1ccc(S(=O)(=O)NC2=C(N3CCN(Cc4ccccc4)CC3)C(=O)c3ccccc3C2=O)cc1 | -4% | 16µM* | -1% | -11% | 14µM*[quencher] | -9%
COc1ccc(-c2nc(CN3CCC(C(=O)NCc4ccc(C)cc4)CC3)c(C)o2)cc1OC | 2% | -10% | 0% | x | 1% | 4%
COc1cccc(NC(=O)CSC2=Nc3ccccc3C3=NC(CC(=O)NCc4ccccc4OC)C(=O)N23)c1 (stereo unspecified) | -1% | u | u | x | 6% | 12%
N#CC1=C(N)C(C#N)(C#N)C(c2ccncc2)C2CN(C(=O)OCc3ccccc3)CC=C12 (stereo unspecified) | 5% | 25µM* | 5% | u | -15% | u
O=C1OC(c2ccc(F)cc2)=C/C1=C\c1ccc([N+](=O)[O-])o1 | -3% | 16µM* | -9% | u | u | u
O=C(NCCN1CCCCC1)c1ccc2c(c1)OCCO2 | 2% | 14% | -3% | -4% | 9% | -8%
COC(=O)c1nn(-c2ccc(OC)cc2)c(=O)cc1Sc1ccc(C)cc1 | -1% | -18% | 1% | -16% | -15% | -8%
Cc1cc(Cl)ccc1OCC(=O)OCC(=O)Nc1ccc(F)c([N+](=O)[O-])c1 | 4% | u | 3% | 4% | 11µM*[quencher] | u
O=C(Nc1cccc(N=Cc2cc(Br)cc(Br)c2O)c1)c1ccco1 | 0% | 14µM* | -7% | -10% | -22% | u
